{"source": "PubChem BioAssay (EPA / NIEHS)", "note": "Inconclusive results are not listed. Activity calls are given as the source filed them. Rule for the calls: active = hit-call score of the fitted dose curve at least 0.9, where 1 is the maximum; inconclusive = response in the unintended direction; inactive = score below 0.9."}
{"assay": "ACEA_ER_80hr: ACEA Biosciences xCELLigence Real-Time Cell Analysis on Estrogen Receptor Agonism for Proliferation (AID 2282667)", "conditions": "T47D proliferation, impedance (xCELLigence), 80 h", "method_in_brief": "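Real-time impedance growth kinetics of human T-47D breast cells read 80 h after dosing, gain-of-signal fitted relative to DMSO. Compounds: 1:4 serial series, top final concentration 100 uM, n = 2.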"}
{"compound": "Fc1ccc(C2(Cn3cncn3)OC2c2ccccc2Cl)cc1", "note": "(stereo not given)", "outcome": "inactive"}
{"compound": "Clc1ccc(COC(Cn2ccnc2)c2ccc(Cl)cc2Cl)cc1", "note": "(stereo not given)", "outcome": "inactive"}
{"compound": "O=C(O)CCC(F)(C(F)(F)F)C(F)(F)F", "outcome": "inactive"}
{"compound": "O=C(Cc1ccccc1)c1ccccc1", "outcome": "inactive"}
{"compound": "COS(=O)(=O)c1ccc(C)cc1", "outcome": "inactive"}
